# From PMC5540273 (PLoS ONE, 2017)
# “And” between values parts separate entries of the source, which are not always exact repeats. Equal values may be shown once. Read-outs that look alike come from different tables or passages of the source.
# Experiments:
# Conditions in all cases: n = 1
# [1] = system: T1, RSK2(Kin.Dom.2-C-terminal)
# T1 construct: gene RPS6KA3
# [2] = system: T2, RSK3(Kin.Dom.1-N-terminal)
# T2 construct: gene RPS6KA2
# [3] = system: T3, RSK3(Kin.Dom.2-C-terminal)
# T3 construct: gene RPS6KA2
# [4] = system: T4, RSK4(Kin.Dom.1-N-terminal)
# T4 construct: gene RPS6KA6
# [5] = system: T5, RSK4(Kin.Dom.2-C-terminal)
# T5 construct: gene RPS6KA6
# S6K1 = system: S6K1
# SBK1 = system: SBK1
# SGK2 = system: SGK2
# SGK3 = system: SGK3
# SGK = system: SGK
# SIK2 = system: SIK2
# SIK = system: SIK
# SLK = system: SLK
# SNARK = system: T6, SNARK
# T6 construct: gene NUAK2
# SNRK = system: SNRK
# SRC = system: SRC
# SRMS = system: SRMS
# SRPK1 = system: SRPK1
# SRPK2 = system: SRPK2
# SRPK3 = system: SRPK3
# [6] = concentration: 1 μM, replicates: in singlicate
# [7] = concentration: 1 μM,replicates: in singlicate, 1 µM
# 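Further: KINOMEscan kinase panel screen.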
structure (smiles),measurement,setting,value
COc1cc(Nc2nccc(N3CCC(NC(=O)Nc4cc(C)ccc4C)C3)n2)cc(OC)c1OC (stereo not shown) [GSK1379762],%Inh,[1]; [6],2%
same,%Inh,[2]; [6],9%
same,%Inh,[3]; [6],0%
same,%Inh,[4]; [6],0%
same,%Inh,[5]; [6],14%
same,%Inh,S6K1; [6],3%
same,%Inh,SBK1; [6],6%
same,%Inh,SGK2; [6],12%
same,%Inh,SGK3; [6],0%
same,%Inh,SGK; [6],0%
same,%Inh,SIK2; [6],6%
same,%Inh,SIK; [6],0%
same,%Inh,SLK; [6],23%
same,%Inh,SNARK; [6],23%
same,%Inh,SNRK; [6],0%
same,%Inh,SRC; [6],24%
same,%Inh,SRMS; [6],0%
same,%Inh,SRPK1; [6],53%
same,%Inh,SRPK2; [6],0%
same,%Inh,SRPK3; [6],29%
CC(=O)Nc1nc2cnc(Nc3cc(NC(=O)c4cccc(CCC#N)c4)ccc3C)nc2s1,%Inh,[1]; [6],6%
same,%Inh,[2]; [6],0%
same,%Inh,[3]; [6],1%
same,%Inh,[4]; [6],24%
same,%Inh,[5]; [6],0%
same,%Inh,S6K1; [6],3%
same,%Inh,SBK1; [6],0%
same,%Inh,SGK2; [6],0%
same,%Inh,SGK3; [6],7%
same,%Inh,SGK; [6],0%
same,%Inh,SIK2; [6],0%
same,%Inh,SIK; [6],16%
same,%Inh,SLK; [6],14%
same,%Inh,SNARK; [6],9%
same,%Inh,SNRK; [6],33%
same,%Inh,SRC; [6],18%
same,%Inh,SRMS; [6],0%
same,%Inh,SRPK1; [6],17%
same,%Inh,SRPK2; [6],22%
same,%Inh,SRPK3; [6],0%
Cc1ccc(NC(=O)Nc2cccc(C(F)(F)F)c2)cc1 [GSK955403],%Inh,[1]; 1 µM,0%
same,%Inh,[2]; 1 µM,7%
same,%Inh,[3]; 1 µM,27%
same,%Inh,[4]; 1 µM,0%
same,%Inh,[5]; 1 µM,23%
same,%Inh,S6K1; 1 µM,2%
same,%Inh,SBK1; 1 µM,0%
same,%Inh,SGK2; 1 µM,7%
same,%Inh,SGK3; 1 µM,0%
same,%Inh,SGK; 1 µM,22%
same,%Inh,SIK2; 1 µM,0%
same,%Inh,SIK; 1 µM,0%
same,%Inh,SLK; 1 µM,5%
same,%Inh,SNARK; 1 µM,0%
same,%Inh,SNRK; 1 µM,0%
same,%Inh,SRC; 1 µM,15%
same,%Inh,SRMS; 1 µM,0%
same,%Inh,SRPK1; 1 µM,17%
same,%Inh,SRPK2; 1 µM,5%
same,%Inh,SRPK3; 1 µM,0%
Cn1ccc2ncnc(Oc3cccc(C(=O)Nc4ccccc4)c3)c21,%Inh,[1]; [6],0%
same,%Inh,[2]; [6],0%
same,%Inh,[3]; [6],13%
same,%Inh,[4]; [6],14%
same,%Inh,[5]; [6],0%
same,%Inh,S6K1; [6],0%
same,%Inh,SBK1; [6],0%
same,%Inh,SGK2; [6],2%
same,%Inh,SGK3; [6],26%
same,%Inh,SGK; [6],0%
same,%Inh,SIK2; [6],5%
same,%Inh,SIK; [6],15%
same,%Inh,SLK; [6],13%
same,%Inh,SNARK; [6],23%
same,%Inh,SNRK; [6],9%
same,%Inh,SRC; [6],0%
same,%Inh,SRMS; [6],0%
same,%Inh,SRPK1; [6],0%
same,%Inh,SRPK2; [6],0%
same,%Inh,SRPK3; [6],0%
Cc1ccc(-c2cc(-c3c[nH]nc3-c3ccccn3)ccn2)cc1 [GW684088],%Inh,[1]; [6],30%
same,%Inh,[2]; [6],0%
same,%Inh,[3]; [6],25%
same,%Inh,[4]; [6],0%
same,%Inh,[5]; [6],62%
same,%Inh,S6K1; [6],5%
same,%Inh,SBK1; [6],4%
same,%Inh,SGK2; [6],0%
same,%Inh,SGK3; [6],4%
same,%Inh,SGK; [6],0%
same,%Inh,SIK2; [6],0%
same,%Inh,SIK; [6],0%
same,%Inh,SLK; [6],0%
same,%Inh,SNARK; [6],0%
same,%Inh,SNRK; [6],0%
same,%Inh,SRC; [6],0%
same,%Inh,SRMS; [6],9%
same,%Inh,SRPK1; [6],13%
same,%Inh,SRPK2; [6],52%
same,%Inh,SRPK3; [6],0%
CSc1nn2c(=O)cc(N3CCOCC3)nc2n1Cc1cccc(C(F)(F)F)c1C [GSK2363608],%Inh,[1]; [7],0% and 5%
same,%Inh,[2]; [7],0% and 16%
same,%Inh,[3]; [7],10% and 0%
same,%Inh,[4]; [6],0%
same,%Inh,[5]; [7],3% and 0%
same,%Inh,S6K1; [7],3% and 10%
same,%Inh,SBK1; [7],1% and 2%
same,%Inh,SGK2; [6],0%
same,%Inh,SGK3; [7],6% and 4%
same,%Inh,SGK; [6],0%
same,%Inh,SIK2; [7],4% and 0%
same,%Inh,SIK; [6],0%
same,%Inh,SLK; [7],20% and 3%
same,%Inh,SNARK; [7],18% and 0%
same,%Inh,SNRK; [6],0%
same,%Inh,SRC; [7],3% and 0%
same,%Inh,SRMS; [6],0%
same,%Inh,SRPK1; [7],34% and 16%
same,%Inh,SRPK2; [6],0%
same,%Inh,SRPK3; [6],0%
O=C(Nc1n[nH]c2nc(-c3nccs3)c(Br)cc12)C1CC1 [SB-742251],%Inh,[1]; [6],0%
same,%Inh,[2]; [6],19%
same,%Inh,[3]; [6],0%
same,%Inh,[4]; [6],0%
same,%Inh,[5]; [6],2%
same,%Inh,S6K1; [6],6%
same,%Inh,SBK1; [6],1%
same,%Inh,SGK2; [6],12%
same,%Inh,SGK3; [6],0%
same,%Inh,SGK; [6],0%
same,%Inh,SIK2; [6],0%
same,%Inh,SIK; [6],6%
same,%Inh,SLK; [6],0%
same,%Inh,SNARK; [6],0%
same,%Inh,SNRK; [6],0%
same,%Inh,SRC; [6],0%
same,%Inh,SRMS; [6],0%
same,%Inh,SRPK1; [6],19%
same,%Inh,SRPK2; [6],21%
same,%Inh,SRPK3; [6],0%
Cl.Oc1ccc(-c2nc(-c3ccccc3)[nH]c2-c2ccncc2)cc1 [SB-428218],%Inh,[1]; [6],0%
same,%Inh,[2]; [6],0%
same,%Inh,[3]; [6],8%
same,%Inh,[4]; [6],0%
same,%Inh,[5]; [6],32%
same,%Inh,S6K1; [6],14%
same,%Inh,SBK1; [6],0%
same,%Inh,SGK2; [6],0%
same,%Inh,SGK3; [6],0%
same,%Inh,SGK; [6],7%
same,%Inh,SIK2; [6],0%
same,%Inh,SIK; [6],0%
same,%Inh,SLK; [6],28%
same,%Inh,SNARK; [6],0%
same,%Inh,SNRK; [6],5%
same,%Inh,SRC; [6],33%
same,%Inh,SRMS; [6],7%
same,%Inh,SRPK1; [6],0%
same,%Inh,SRPK2; [6],0%
same,%Inh,SRPK3; [6],3%
COc1ccc(Nc2nccc(NCCNC(=O)Nc3ccccc3F)n2)cc1 [GSK1379901],%Inh,[1]; [6],27%
same,%Inh,[2]; [6],19%
same,%Inh,[3]; [6],2%
same,%Inh,[4]; [6],0%
same,%Inh,[5]; [6],23%
same,%Inh,S6K1; [6],3%
same,%Inh,SBK1; [6],6%
same,%Inh,SGK2; [6],0%
same,%Inh,SGK3; [6],16%
same,%Inh,SGK; [6],0%
same,%Inh,SIK2; [6],2%
same,%Inh,SIK; [6],0%
same,%Inh,SLK; [6],11%
same,%Inh,SNARK; [6],0%
same,%Inh,SNRK; [6],0%
same,%Inh,SRC; [6],0%
same,%Inh,SRMS; [6],0%
same,%Inh,SRPK1; [6],0%
same,%Inh,SRPK2; [6],0%
same,%Inh,SRPK3; [6],0%
Cc1cccc(-c2nc(-c3ccc(S(C)(=O)=O)cc3)sc2-c2ccnc(NCCc3ccccc3)c2)c1,%Inh,[1]; [6],0%
same,%Inh,[2]; [6],5%
same,%Inh,[3]; [6],0%
same,%Inh,[4]; [6],0%
same,%Inh,[5]; [6],0%
same,%Inh,S6K1; [6],0%
same,%Inh,SBK1; [6],0%
same,%Inh,SGK2; [6],2%
same,%Inh,SGK3; [6],0%
same,%Inh,SGK; [6],0%
same,%Inh,SIK2; [6],11%
same,%Inh,SIK; [6],7%
same,%Inh,SLK; [6],7%
same,%Inh,SNARK; [6],0%
same,%Inh,SNRK; [6],7%
same,%Inh,SRC; [6],0%
same,%Inh,SRMS; [6],0%
same,%Inh,SRPK1; [6],0%
same,%Inh,SRPK2; [6],23%
same,%Inh,SRPK3; [6],0%
CS(=O)(=O)c1ccc(-c2nc3n(c2-c2ccncc2)CCC3)cc1 [SKF-105942],%Inh,[1]; [6],5%
same,%Inh,[2]; [6],15%
same,%Inh,[3]; [6],0%
same,%Inh,[4]; [6],0%
same,%Inh,[5]; [6],9%
same,%Inh,S6K1; [6],17%
same,%Inh,SBK1; [6],5%
same,%Inh,SGK2; [6],0%
same,%Inh,SGK3; [6],10%
same,%Inh,SGK; [6],0%
same,%Inh,SIK2; [6],0%
same,%Inh,SIK; [6],1%
same,%Inh,SLK; [6],0%
same,%Inh,SNARK; [6],0%
same,%Inh,SNRK; [6],14%
same,%Inh,SRC; [6],0%
same,%Inh,SRMS; [6],0%
same,%Inh,SRPK1; [6],0%
same,%Inh,SRPK2; [6],0%
same,%Inh,SRPK3; [6],22%
